This passage reports growth results from PubChem BioAssay (NCI).

Compounds without any hit were thinned out: in the full panel of roughly 83,000, 20% have a hit.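 Results are percent growth after 48 hours of single-concentration exposure. 100 means growth as in untreated cells, lower positive values show inhibition; negative values down to -100 show cell death.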 Unmarked numbers belong to inactive results. The source made the active and inactive calls. The calls were made as follows: active = growth percent below 10; inactive = the rest.

This assay deals with HL-60(TB) leukemia. The assay is described as follows: NCI-60 one-dose screen, 48 h (100 = growth as untreated, 0 = no growth, -100 = all killed). The note with it: 10 µM unless noted.
Take `COc1ccc(-c2nc3sc(-c4ccccc4)cn3n2)cc1`: the growth was 67.4%.

Consider `COc1ccc(-n2nc3c(c2-c2ccc(OC)c(OC)c2)-c2oncc2CC3)cc1`, for which the growth was 88.4%.

`COC(=O)c1[nH]nc(OC)c1C1(C(C#N)c2nc3ccccc3s2)CCCc2ccccc21` (configuration not stated): the growth was 79.8%.

In the case of `Nc1ccc(Nc2nccc(-c3ccc4ccccc4c3)n2)cc1`, the growth is 21.2%.

`FC(F)(F)Oc1ccc2c(c1)C[C@H]1C[C@@H](c3ccoc3)N2O1`: the growth was 104%.

On to `Cc1ccc(C(NC(=O)c2ccccc2)c2ccc3cccnc3c2O)cc1` (configuration not stated), for which the growth is -21% (active).

On to `COc1ccccc1N1CCN(CCCOc2ccc(C(=O)/C=C3/C(=O)Nc4ccccc43)cc2)CC1`, for which the growth is 52.8%.

With `O=C1c2ccccc2C2(c3ccc(O)cc3)c3ccccc3Oc3cccc1c32` (configuration not stated), the growth was 1.45% (active).

For the compound `CCOCCc1c(O)nc(SC)[nH]c1=O`, the growth was 93.3%.

With `O=C(CCSc1nnc2n(Cc3ccccc3)c(=O)c3c4c(sc3n12)CCCC4)N1CCN(c2ccccc2)CC1`, the growth was 106%.

For the compound `Cc1nccc2c3ccc(OCc4cn(-c5ccc(Br)cc5)nn4)cc3n(CC(C)C)c12`, the growth was -48.1% (active).

Consider `O=c1c2cc(Br)cc(Br)c2nc(-c2ccc(Cl)cc2)n1/N=C\c1ccccc1F`, for which the growth was 82%.

Take `CN(C)S(=O)(=O)c1ccc(S(=O)(=O)Nc2cccc(Cl)c2N2CCCCC2)cc1`: the growth was 76.7%.

On to `CCOC(=O)n1cc(-c2nonc2-c2cn(C)c3ccccc23)c2ccccc21`, for which the growth is 1.6% (active).

Regarding `Cc1nc(/N=C(\N)NC(=O)Nc2cccc(Cl)c2)sc1C`, the growth was 42.8%.

As for `O=C1c2cc3c(cc2-c2c1c1cc(F)c(F)cc1c(=O)n2CCCn1ccnc1)OCO3`, the growth is -15.4% (active).

Consider `O=c1[nH]nc(-c2ccc(Br)cc2)c2sc(NC(=S)Nc3ccc(Cl)cc3)nc12`, for which the growth is 94.2%.

With `N#Cc1c(Cl)nc(SCC2CO2)nc1-c1ccccc1` (configuration not stated), the growth was 105%.

Regarding `O=c1c2cccc3c(Nc4c(F)cccc4F)ccc(c32)c2nc3ccccc3n12`, the growth was 85.9%.

In the case of `CC1(C)N=C(N)N=C(N)N1c1cccc(/C=C/C=C/c2cccc([N+](=O)[O-])c2)c1`, the growth was 12%.

Take `CC(C)(C)n1cc(-c2ccnc(NCCNS(=O)(=O)c3ccccc3)c2)c(-c2cccc(O)c2)n1`: the growth is 45%.

Consider `CCNC(=O)N1CCc2c(Cl)c3c(c(OC)c2[C@@H]1[C@H]1OCc2c1ccc(OC)c2OC)OCCO3`, for which the growth was -2.42% (active).

Turning to `CCC(c1ccc(O)cc1)C(CC)c1ccc(O)c(F)c1` (configuration not stated), the growth was 56.1%.

In the case of `CC1(C)CC[C@]23CC[C@]4(C)[C@H](CC[C@@H]5[C@@]6(C)C/C(=C/c7ccncc7)C(=O)C(C)(C)[C@@H]6CC[C@]54C)[C@H]2[C@H]1OC3`, the growth is 61%.

On to `CC(Oc1ccc(Cl)cc1)c1ccccc1` (configuration not stated), for which the growth is 93.6%.

Regarding `COc1cc(N)c2ncccc2c1Cl`, the growth is 85.6%.

For the compound `CC(C)C(NC(=O)C1(NC(=O)OCc2ccccc2)CCCC1)C(=O)O` (configuration not stated), the growth is 90.8%.

On to `CC(C)(C)c1cc(C(=O)Nc2cc3ccccc3cc2C(=O)NCCN)cc(C(C)(C)C)c1`, for which the growth is -68.9% (active).

`[2H]C([2H])([2H])Oc1c(F)cccc1/C=C/C(=O)/C=C(O)/C=C/c1cccc(F)c1OC([2H])([2H])[2H]`: the growth is 88.5%.

On to `CN1CCCCC1CCN1c2ccccc2Sc2ccc(Cl)cc21` (configuration not stated), for which the growth was 42.1%.

Consider `CN1CCc2c(c3ccccc3c3ccccc23)C1`, for which the growth was 35.1%.

Consider `COc1ccc([C@H]2c3cc(OC)c(OC)cc3C=C(C=O)C2CO)cc1OC` (some centres not stated), for which the growth was -13.9% (active).

`O=C(Nc1ccc(-n2cc(-c3ccncc3)c(-c3ccc(Cl)c(O)c3)n2)cc1)Nc1ccc(Cl)c(C(F)(F)F)c1`: the growth is -10.5% (active).

For `C/C(=N\O)c1ccc(NC(=O)CSc2nnc(-c3cc(-c4ccc(S(C)(=O)=O)cc4)nc4ccccc34)n2-c2ccccc2)cc1`, the growth is 84%.

With `CC[C@H](CC[C@@H](C)[C@H]1CC[C@H]2[C@@H]3CC[C@@H]4CC(=O)/C(=C\c5ccncc5)C[C@]4(C)[C@H]3CC[C@]12C)C(C)C`, the growth was 83.1%.

Consider `CCCC/C(CC)=N\NS(=O)(=O)c1ccc([N+](=O)[O-])cc1`, for which the growth is 92.2%.

On to `CN1CCN(c2ccc3nc(-c4ccc5nc(-c6ccc(C(F)(F)F)cc6)[nH]c5c4)[nH]c3c2)CC1`, for which the growth was 23.9%.
